Sampled rows, rich in hits. Any-hit rate of the full collection: about 5.7%.
BAZ2B inh = qHTS Assay for Inhibitors of BAZ2B; Bromodomain adjacent to zinc finger domain protein 2B (Homo sapiens), Q9UIF8; AlphaScreen BAZ2B-H3K14Ac peptide displacement; Potency, µM (series often up to 114 µM), inactives show top-dose activity change, negative = inhibition, hits mostly inhibitors; 4.4% of 360,000 active; AID 504333, 2011; further: potency means the concentration at half of the fitted maximal effect; on the % scale 0 is the no-effect control and ±100 the full control effect; nearly all actives have a fitted effect of over 60% in size
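In this displacement format the biotinylated H3(5-23) peptide acetylated at Lys14 serves as ligand at 50 nM, with BAZ2B at 50 nM in PBS pH 7.4 containing 0.01% Tween-20. Donor and acceptor beads are 10 ug/mL final.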
JMJD2A Tudor inh = qHTS Assay for Inhibitors of JMJD2A-Tudor Domain. Potency, µM (highest dose often 114 µM), without a hit: at the top dose activity change, negative = inhibition, actives largely listed as inhibitors. AlphaScreen JMJD2A-Tudor / H3K4me3 peptide binding. 4.4% of 390,000 active; further: potency means the concentration at half of the fitted maximal effect; on the % scale 0 is the no-effect control and ±100 the full control effect; nearly all actives have a fitted effect of over 50% in size
JMJD2E inh = qHTS Assay for Inhibitors of Human Jumonji Domain Containing 2E (JMJD2E). JMJD2E catalytic domain, FDH-coupled NADH fluorescence (FDH is formaldehyde dehydrogenase). Potency, µM (top dose mostly 57.1 µM), inactives show at the top dose activity change, negative = inhibition, usual class: inhibitors. 1.6% of 230,000 active; active means well fitted inhibition curve with a large enough effect, not every such curve was filed as active; inconclusive means small, poorly fitted or top-dose-only effect, or another doubt; inactive means no such curve, though single readings can be large or run the other way;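 further: potency means the concentration at half of the fitted maximal effect; 0% = wells with enzyme and -100% = buffer wells without enzyme; nearly all actives have a fitted effect of over 50% in size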
PI5P4K alpha inh = qHTS for Inhibitors of phosphatidylinositol 5-phosphate 4-kinase (PI5P4K); PI5P4Kalpha enzyme, ADP-Glo luminescence, 60 min; active compounds read low; max response, %; Phosphatidylinositol 5-phosphate 4-kinase type-2 alpha (Homo sapiens), P48426; AID 652105, 2013; 1.2% of 330,000 active; active means max response of -50% or lower; inconclusive means between -30% and -50%; inactive means -30% or higher; further: value at the top dose of about 77 µM; on the % scale 0 is the no-effect control and ±100 the full control effect
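Compounds were pin-transferred onto PI5P4Kalpha and substrate in HEPES pH 7.4 buffer with EGTA, CHAPS and 5% DMSO. ATP (5 microM final) started the reaction, which ran 60 minutes at room temperature before ADP-Glo detection.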
HP1b binding inh = HTS for Inhibitors of HP1-beta Chromodomain Interactions with Methylated Histone Tails; 0.56% of 390,000 active; Chromobox protein homolog 1 (Homo sapiens), P83916; AID 540317, 2011; AlphaScreen HP1-beta / biotin-H3K9me3 peptide binding; Potency, µM (titrated, usually from 114 µM), for the others: top-dose activity change, negative = inhibition, usual class: inhibitors; further: potency means the concentration at half of the fitted maximal effect; nearly all actives have a fitted effect of over 70% in size
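Compound inhibition of the preformed complex between 50 nM HP1-beta and 50 nM biotinylated H3K9me3 peptide was read by AlphaScreen. Buffer was PBS pH 7.4 with 0.01% Tween-20. Incubations ran 30 min at room temperature, with 10 ug/mL donor/acceptor beads.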
L3MBTL1 block = qHTS Assay for the Inhibitors of L3MBTL1; Lethal(3)malignant brain tumor-like protein 1 (Homo sapiens), Q9Y468; AlphaScreen L3MBTL1–H3K9me1 peptide binding; Potency, µM (highest dose often 57.1 µM), without a hit: at the top dose activity, negative = inhibition, hits mostly inhibitors; 0.66% of 230,000 active; AID 485360, 2010; further: potency means the concentration at half of the fitted maximal effect; on the % scale 0 is the no-effect control and ±100 the full control effect; nearly all actives have a fitted effect of over 60% in size
Target sequence (Q9Y468 whole entry, looked up): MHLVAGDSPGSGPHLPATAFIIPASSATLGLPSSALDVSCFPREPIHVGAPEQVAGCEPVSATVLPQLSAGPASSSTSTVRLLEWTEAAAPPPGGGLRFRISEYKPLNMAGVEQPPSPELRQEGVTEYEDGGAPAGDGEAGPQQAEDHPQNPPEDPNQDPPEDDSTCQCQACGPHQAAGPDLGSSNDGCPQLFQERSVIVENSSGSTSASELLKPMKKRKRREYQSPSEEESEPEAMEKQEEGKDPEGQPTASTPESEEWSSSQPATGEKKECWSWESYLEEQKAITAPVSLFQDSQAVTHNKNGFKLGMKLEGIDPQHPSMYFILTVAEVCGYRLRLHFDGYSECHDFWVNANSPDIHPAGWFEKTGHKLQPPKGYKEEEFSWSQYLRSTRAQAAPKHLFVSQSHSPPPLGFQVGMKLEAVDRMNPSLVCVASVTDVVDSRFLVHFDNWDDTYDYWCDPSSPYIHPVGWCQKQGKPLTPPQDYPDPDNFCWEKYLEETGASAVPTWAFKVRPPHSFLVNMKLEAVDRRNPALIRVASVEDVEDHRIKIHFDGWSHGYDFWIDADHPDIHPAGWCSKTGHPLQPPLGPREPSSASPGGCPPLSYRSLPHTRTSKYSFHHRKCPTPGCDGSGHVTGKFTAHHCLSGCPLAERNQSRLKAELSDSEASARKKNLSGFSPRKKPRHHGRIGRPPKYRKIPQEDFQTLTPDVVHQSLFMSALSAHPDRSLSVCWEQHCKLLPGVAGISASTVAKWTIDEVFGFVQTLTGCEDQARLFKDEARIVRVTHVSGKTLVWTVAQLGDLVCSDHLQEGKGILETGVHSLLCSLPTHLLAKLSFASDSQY
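First, the protein-peptide complex forms for 30 min at room temperature (L3MBTL1 50 nM, biotinylated H3K9me1 peptide 75 nM). Next, compounds are pin-transferred and incubated 30 min. Finally, AlphaScreen beads are added and read after 30 min.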
Numbers without * were called inactive; ? = inconclusive; nt = not tested or not shown; [ ] = remark or other dose. Unless noted, the call rests on the fitted dose curve; in most records, active means well fitted inhibition curve with a large enough effect; inconclusive means small, poorly fitted or top-dose-only effect; inactive means no such curve, though single readings can be large or run the other way.

SMILES	BAZ2B inh	JMJD2A Tudor inh	JMJD2E inh	PI5P4K alpha inh	HP1b binding inh	L3MBTL1 block
O=C(CCCn1c(=O)c2ccccc2n(CC(=O)Nc2cccc(C(F)(F)F)c2)c1=O)NCc1ccc2c(c1)OCO2	1%	-3%	nt	nt	16%	nt
CC(C)C[C@@]12C(=O)N(c3cccc(Cl)c3)C(=O)N1[C@H](c1ccc(Br)cc1)[C@@H]1C(=O)N(C(C)(C)C)C(=O)[C@@H]12	1%	-34%	nt	-4	18%	0%
Cc1ccc(-c2nc(S(=O)(=O)c3ccc(C)cc3)c(N3CCOCC3)o2)cc1	?	79µM*	nt	?	?	nt
Cc1cc(-c2ccccc2C(=O)NC2CCCCC2)on1	-3%	5%	0%	-5	9%	5%
COc1cc(-c2nnc(SCC(=O)N(C)C3CCCCC3)o2)cc(OC)c1OC	2%	-11%	nt	nt	48%	nt
O=C(Nc1ccc2nc(SCC(=O)N3CCc4ccccc43)sc2c1)c1cccc(F)c1	-10%	-12%	nt	nt	33%	nt
COc1ccc(Cc2nnc(NN)[nH]c2=O)cc1OC	4µM*	2.5µM*	nt	-4	37%	nt
Cc1ccc(Nc2c([N+](=O)[O-])ccc3c2=NC2(CCCCC2)N=3)cc1	3.5µM*	?	2%	-10	?	-25%
CC(C)n1c(SCC(=O)Nc2ccc(N3CCOCC3)cc2)nnc1-c1ccco1	-16%	32µM*	nt	3	31%	nt
Cc1occc1-c1nnc(SCC(=O)c2c[nH]c3ccccc23)n1C	-22%	56µM*	2%	-2	-26%	-6%
CC1(C)CC2(CC(c3ccc(F)cc3)c3ccc(O)cc3O2)NC(=S)N1 (stereo unspecified)	?	?	6%	-8	10%	nt
O=C(Nc1ccccc1)c1cc2ccccc2o1	5%	10%	0%	1	49%	-3%
COc1cc2c(cc1OC)C(C(=O)Nc1cccc(C)n1)C(c1cccnc1)N(C)C2=O (stereo unspecified)	10%	-9%	2%	-3	37%	-2%
COCc1nnc(NC(=O)C2CCN(C(=O)c3ccccc3)CC2)s1	nt	-13%	nt	nt	15%	nt
N#C/C(=C/c1cn(-c2ccccc2)nc1-c1cccc(OCc2ccccc2)c1)C(=O)NCCCn1ccnc1	10µM*	40µM*	?	26	?	?
CCOc1ccc2nc(NC3=NC(c4ccc(OC)cc4)CC(=O)N3)nc(C)c2c1 (stereo unspecified)	-1%[57.1 µM]	79µM*	?	nt	?	-27%
COC1=C/C(=C/c2c(O)c(C#N)c3ccccn23)C=CC1=O	50µM*	22µM*	?	-18	?	-23%
Cc1cc(C(=O)O)ccc1N=Cc1c(O)ccc2ccccc12	-7%	?	nt	1	1%	-1%
CC1(C)CC(O)(CNCc2ccc3c(c2)OCO3)CCO1 (stereo unspecified)	-5%	-14%	300%	-2	33%	-4%
O=C(Nc1cc(C(F)(F)F)ccc1Cl)c1cnn(-c2ccccc2)c1-n1cccc1	5%	13%	nt	nt	47%	nt
COc1ccc(OCCOCCN2CCN(C)CC2)cc1	50µM*	18µM*	nt	0	?	-3%
O=C1CS/C(=N\N=C\c2ccco2)N1c1ccccc1	50µM*	?	-21%	?	2%	-26%
C/C(=N\Nc1ccc([N+](=O)[O-])cc1[N+](=O)[O-])C(C)(C)C(C(=O)O)C(=O)O	?	22µM*	?	13	-16%	-3%
COc1ccc(OCCN(C)Cc2ccccc2)cc1	4%	-26%	-2%	nt	10%	-2%
O=C(CN1C(=O)COc2ccc(Cl)cc21)Nc1nccs1	-1%	-1%	nt	-5	15%	-1%
SMILES	BAZ2B inh	JMJD2A Tudor inh	JMJD2E inh	PI5P4K alpha inh	HP1b binding inh	L3MBTL1 block
O=C1CCC(=O)N(O)CCCCCNC(=O)CCC(=O)N(O)CCCCNC(=O)CCC(=O)N(O)CCCCCN1	?	-18%	4.5µM*	5	34%	nt
COc1ccc(-n2c(O)c(C=Nc3ccccc3)c3ccccc3c2=O)cc1	-18%	-8%	4%	0	61%	nt
CN1CCN(C2Cc3ccccc3Sc3ccc(Cl)cc32)CC1 (stereo unspecified)	-37%	79µM*	-14%	18	-25%	-1%
COc1ccc(OC)c(S(=O)(=O)N2CC=C(c3c(C)n(CC(=O)N4CCCC4)c4ccccc34)CC2)c1	?	-28%	nt	nt	19%	nt
CCCn1c2ccccc2c2cnn(CC(=O)N3CCN(c4ccccc4F)CC3)c(=O)c21	-18%	-20%	nt	nt	4%	nt
CCN(CC)c1ccc(NC(=S)NC(=O)Cc2ccccc2)cc1	11µM*	25µM*	1%	4	?	?
COc1ccc(C(=O)c2ccc(CC#N)s2)cc1	?	79µM*	5%	-28	-11%	-11%
COC(=O)c1cc2occc2n1Cc1nc(-c2cccc(Br)c2)oc1C	-11%	-6%	nt	nt	53%	nt
O=C(Nc1cccc(S(=O)(=O)Nc2ccccc2F)c1)c1ccc2ccccc2n1	?	25µM*	-12%	?	?	2%
COc1ccccc1-c1cncc(NC(C)=O)n1	nt	nt	nt	10	nt	nt
c1ccc(-c2ccc3c(c2)c2c4n3CCN=C4CCC2)cc1	?	56µM*	?	nt	-23%	-7%
CCCS(=O)(=O)N1CCN(CC2CC3C=CC2C3)CC1 (stereo unspecified)	50µM*	-28%[11.4 µM]	?	1	?	0%
CCN(CCCCCN(C)C)Cc1cc2ccccc2o1	-26%	-13%	7%	-1	?	?
COc1ccccc1NC1=C(NC(C)=O)C(=O)c2ccccc2C1=O	?	?	25µM*	?	50µM*	?
CCOc1ccc(N/C(=C(/C(Cl)=C(Cl)Cl)[N+](=O)[O-])n2cncn2)cc1	8.9µM*	nt	?	nt	nt	nt
CCc1ccc(OCc2nnc(SCCN3CCOCC3)n2CC)cc1	nt	3.2µM*	?	nt	?	-3%
COc1cccc(N=Cc2c[nH][nH]c2=O)c1	-9%	56µM*	-7%	-8	-11%	-2%
O=C1c2ccccc2C(=O)N1c1nccs1	nt	-10%	nt	-2	10%[57 µM]	nt
CCn1cnc2c(Nc3ccc(CCC(=O)N=C(N)N)cc3)nc(C#N)nc21	nt	-9%	nt	nt	nt	nt
O=C(CSc1cccc(C(F)(F)F)c1)NC(=O)NCc1ccco1	50µM*	79µM*	1%	nt	-1%	-29%
